For test [1], the system named is Escherichia coli Nissle 1917. Briefly: area under OmniLog respiration curve over 48 h (OmniLog units x h); higher = more growth / nutrient utilisation; extreme values may be limits of the assay. Particulars: incubation: 48 h, 37 °C.
For test [2], the system named is Escherichia coli Nissle 1917. Briefly: DuctApe activity index of respiration/growth curve (0 no growth to 9 maximum) (index 0-9); higher = more growth / nutrient utilisation, active = 3 or more; extreme values may be limits of the assay. To be noted: incubation: 48 h, 37 °C.
Where [3] appears, read: nutrient role: C-Source, carbohydrate.
The mark [4] stands for this setting: nutrient role: C-Source, carboxylic acid.
[5] abbreviates: nutrient role: N-Source, inorganic.

± gives the standard deviation of the averaged measurements.
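Wherever DuctApe activity index of respiration/growth curve (0 no growth to 9 maximum) is given: biolog PM4 phosphorus and sulfur plates, tetrazolium violet dye reduction read in the OmniLog every 15 min, kinetic curves scored by DuctApe, each plate run in triplicate.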

For the compound `N#C[C@H](O[C@@H]1O[C@H](CO[C@@H]2O[C@H](CO)[C@@H](O)[C@H](O)[C@H]2O)[C@@H](O)[C@H](O)[C@H]1O)c1ccccc1` [Amygdalin], the “area under OmniLog respiration curve” value in test [1] (setting [3]) is 4.97 ± 0.43. In addition, the DuctApe activity index in test [2] (setting [3]) was 0 (inactive).

As to `O=C(O)CCCO` [g-Hydroxybutyric acid], the “area under OmniLog respiration curve” value in test [1] (setting [4]) stood at 5800 ± 210. Besides, in test [2] (setting [4]), the DuctApe activity index was 7 (active).

For `O=C(O)CC(Br)C(=O)O` (stereo not drawn) [Bromosuccinic acid], in test [1] (setting [4]), the “area under OmniLog respiration curve” value was determined as 7400 ± 380. Moreover, the DuctApe activity index in test [2] (setting [4]) was 8 (active).

As to `O=[N+]([O-])O` [Nitrate], the “area under OmniLog respiration curve” value in test [1] (setting [5]) turned out to be 4.72. For the same compound, in test [2] (setting [5]), the DuctApe activity index is 0 (inactive).

These data come from the supplement of paper PMC9801561.
